According to PubChem BioAssay AID651784 (National Center for Advancing Translational Sciences (NCATS), 2012):
Records with an inconclusive call do not appear. Active and inactive are the calls of the source. Calls follow the shape of the dose curve; as a rule, active = well fitted inhibition curve with a large enough effect; inconclusive = small, poorly fitted or top-dose-only effect; inactive = no such curve, though single readings can be large or run the other way.

Assay: Acumen qHTS Assay for Inhibitors of the mTORC1 Signaling Pathway in MEF (Tsc2-/-, p53-/-) Cells: Hit Validation;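 also: phospho-rpS6 Ser235/236 immunofluorescence normalized to propidium iodide cell count; nearly all actives have a fitted effect of over 65% in size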;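 as to activity change, negative = inhibition: cells exposed to compound for 24 hours; plate controls were DMSO for no effect and 7.5 nM rapamycin control for full effect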
Details: Acumen imaging; activity change, negative = inhibition: at 37.3 µM (top of the series)
Potency is read from the fitted curve at half-maximal effect.

SMILES | Potency | activity change, negative = inhibition
CCCC1=Nc2cc(C(=O)NC3CCCC3)ccc2Sc2ccc(C)cc21 | 1170 nM (active) | –
CCCS(=O)(=O)c1ncc(Cl)c(C(=O)N2CCN(c3ccc(OC)cc3)CC2)n1 | 7360 nM (active) | –
CCC1=Nc2cc(C(=O)NC3CCC(C)CC3)ccc2Sc2ccc(C)cc21 (configuration not stated) | 1470 nM (active) | –
CC(=O)C1=C(c2ccc(Cl)c(Cl)c2)N(C(C)=O)n2cnnc2S1 | 5210 nM (active) | –
CCc1nnc(SC(CC)C(=O)Nc2cccc(OC)c2)c2cc3oc(C)cc3n12 (configuration not stated) | – | -6.5%
Cc1nn(CC(=O)NCc2ccccc2Cl)c(=O)c2cccn12 | – | 6.27%
CC(C)S(=O)(=O)c1oc(-c2cccs2)nc1S(=O)(=O)c1ccc(F)cc1 | 736 nM (active) | –
Cc1ccc(NC(=O)c2nc(S(=O)(=O)Cc3cccc(C)c3)ncc2Cl)cc1 | – | -108%
CCN(CC)S(=O)(=O)c1ccc(NC(=O)CCc2c(C)nc3cc(-c4ccc(Cl)cc4)nn3c2C)cc1 | – | -101%
Cc1ccc2c(c1)C(=O)C(=O)N2Cc1ccc(OC(C)C)cc1 | 73.6 nM (active) | –
COc1ccc(NC(=O)c2c(C)oc3ccc(O)c(CN4CCCC(C)C4)c23)cc1Cl (configuration not stated) | 9270 nM (active) | –
CCOc1ccc(NC(=O)N(Cc2c[nH]c3ccccc23)C2CCCCCC2)cc1 | – | -15.9%
CCNc1nc2c(c(=O)[nH]c(=O)n2C)n1CC(O)COc1ccc(Cl)cc1Cl (configuration not stated) | 147 nM (active) | –
CCCCS(=O)(=O)c1nc(-c2ccc(Br)cc2)cc(-c2ccccc2)c1C#N | 6560 nM (active) | –
CCN1CCOC(=O)C1CC(=O)Nc1cc(C)ccc1OC (configuration not stated) | 10400 nM (active) | –
COc1cccc(-n2c(-c3ccco3)nc3c(cnn3-c3ccc(C)cc3)c2=O)c1 | – | 15.6%
CCCCOC(=O)c1ccc(NC(=O)c2ccc3c(c2)CCN3S(=O)(=O)c2ccccc2)cc1 | – | -14.2%
CCOC(=O)c1ccc(NC(=O)c2nc(S(=O)(=O)Cc3ccccc3)ncc2Cl)cc1 | 4650 nM (active) | –
Cc1ccc(-n2c(=O)c3ccc(C(=O)NCc4ccco4)cc3n(Cc3ccc(Cl)cc3)c2=O)cc1 | 9270 nM (active) | –

SMILES | Potency | activity change, negative = inhibition
CCc1ccc(S(=O)(=O)c2nnn(-c3ccc(F)cc3)c2N)cc1 | – | -3.55%
CCOc1cc(-c2nnc(SCC(=O)NCc3ccccc3)nc2-c2ccc(OC)c(OCC)c2)ccc1OC | 2070 nM (active) | –
CCCS(=O)(=O)c1ncc(Cl)c(C(=O)Nc2c(C(=O)Nc3ccccc3)oc3ccccc23)n1 | 585 nM (active) | –
CCCCOc1ccc(CN2C(=O)C(=O)c3cc(Br)cc(C)c32)cc1OC | 4650 nM (active) | –
CCc1nn(CC(=O)NCc2ccccc2)c(=O)c2cccn12 | – | 5.81%
FC(F)(F)c1cccc(Nc2nc3nonc3nc2Nc2ccc(Cl)cc2)c1 | 1650 nM (active) | –
COc1cc(C(=O)n2nc(C)c(Sc3ccc(Cl)cc3)c2C)cc(OC)c1OC | – | -8.63%
CCN(CC)CCn1c(=N)n(CCOc2ccccc2Cl)c2ccccc21 | – | -149%
O=C(Cn1c(=O)n(Cc2ccc3c(c2)OCO3)c(=O)c2ccc(C(=O)NC3CCCCC3)cc21)Nc1ccccc1F | – | -94.5%
COc1cc(C(=O)Nc2ccc(NC(=O)c3ccc(C(C)(C)C)cc3)cc2)cc(OC)c1OC | 10400 nM (active) | –
CCCCN(C)CCNC(=O)c1cc2c(=O)n(C)c3ccccc3c2n1C | – | -0.172%
CS(=O)c1ccc(-c2nc(-c3ccc(F)cc3)c(-c3ccncc3)[nH]2)cc1 (configuration not stated) | – | -5.71%
Cc1ccc2occ(CC(=O)Nc3ccc(Cl)c(C(F)(F)F)c3)c2c1 | – | -19.2%
COc1ccc(N(Cc2ccccc2)C(=O)c2nc(S(C)(=O)=O)ncc2Cl)cc1 | 1850 nM (active) | –
CC(C)CS(=O)(=O)c1oc(-c2ccc(F)cc2)nc1S(=O)(=O)c1ccccc1 | – | -152%
Cc1ccc(C)c(CN2C(=O)C(=O)c3ccccc32)c1 | 1470 nM (active) | –
COc1cc(C(=O)NC(c2ccccc2Cl)c2cc(Cl)c3cccnc3c2O)cc(OC)c1OC (configuration not stated) | 2330 nM (active) | –
Cc1c(C(=O)OCCOc2ccccc2)[nH]c2c1C(=O)CC(c1ccccc1)C2 (configuration not stated) | 117 nM (active) | –
